SENP8 block-1 – inhibitors of human SENP8 protease | Q96LD8 | purified SENP8, Z-RLRGG-aminoluciferin cleavage, luminescence | inhibition, % at 10 µM | 330,000 compounds, 1.2% hits | AID 2540; in the data active = inhibition above about 50%
Target sequence (Q96LD8 whole entry, looked up): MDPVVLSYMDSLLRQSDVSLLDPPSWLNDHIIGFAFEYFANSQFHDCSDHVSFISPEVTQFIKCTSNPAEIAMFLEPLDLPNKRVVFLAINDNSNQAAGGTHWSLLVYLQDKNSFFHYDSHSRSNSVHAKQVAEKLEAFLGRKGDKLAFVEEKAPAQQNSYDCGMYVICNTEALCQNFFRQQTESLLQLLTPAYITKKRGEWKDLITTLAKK
SENP6 inh – inhibitors of human SENP6 protease; Q9GZR1; Recombinant SENP6 catalytic domain, aminoluciferin luminescence; inhibition, % at 10 µM; 330,000 compounds, 1.8% hits; AID 2599;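 active = inhibition above about 50% at the single tested dose, limit read from the data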
SENP8 block-2 – inhibitors of human SENP8 protease; Q96LD8; recombinant SENP8, Nedd8 substrate fluorescence; inhibition, % at 20 µM; 360,000 compounds, 0.64% hits; AID 602440; in the data active = inhibition mostly above about 40%, no sharp cut-off; inactive = mostly below about 27%
SENP7 block – inhibitors of human SENP7 protease. recombinant SENP7, Z-RLRGG-aminoluciferin luminescence, 40 min. inhibition, % at 5 µM. 330,000 compounds, 1.5% hits;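 active = inhibition above about 50% at the single test dose, limit read from the data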
Platelet DG rel – platelet dense granule release activity. 300,000 compounds, 0.22% hits. inhibition, %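 (compounds screened at 7.5 µM in platelet-rich plasma)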. human platelet-rich plasma, SFLLRN dense granule ATP release, luminescence;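 active = mean replicate score, as percent of positive control, at or above 50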
HSP90 inh – blocks HSP90-mediated luciferase refolding in reticulocyte lysate | AID 1789 | inhibition, % at 5.6 µM | 290,000 compounds, 0.91% hits | Rabbit reticulocyte lysate, luciferase refolding luminescence, 3 h;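 active = inhibition above the screen-wide mean plus 3 SD, computed separately per campaign, cut at about 16% in these data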;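 also: inhibitors lower the luminescence because luciferase stays unfolded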
SENP8 conf – confirmation of human SENP8 protease inhibitors | shares compounds with SENP8 block-2 | inhibition, % at 25 µM | purified SENP8, Nedd8-AMC/pro-Nedd8 cleavage fluorescence, 30 min | 1,400 compounds, 15% hits | AID 624319; in the data active = inhibition mostly above about 39%, no sharp cut-off; inactive = mostly below about 34%
Large screens that a line does not name were inactive (follow-up assays come after a bar, where shown). Most compounds without a hit are left out; they make up all but 2.8% or so of the library.

O=[N+]([O-])c1ccc(NCc2ccc(Cl)cc2)c2ccncc12	SENP8 block-2 43 | SENP8 conf inactive
N#CC1c2ccccc2-n2nncc2CN1S(=O)(=O)c1ccc(Cl)cc1 (stereo unspecified)	none (no result: SENP8 block-1, SENP6 inh, SENP7 block, Platelet DG rel, HSP90 inh)
C=CC12CN(C)C3C4COC(CC41)C1(C(=O)Nc4ccccc41)C32 (stereo unspecified)	SENP8 block-2 41 (no result: SENP8 block-1, SENP6 inh, SENP7 block, Platelet DG rel, HSP90 inh) | SENP8 conf inactive
COc1ccc2c3c([nH]c2c1)C(C)NCC3 (stereo unspecified)	none
O=C1NC(=O)C(Cc2ccccc2)(Cc2ccccc2)C(=O)N1	none (no result: SENP8 block-1, SENP6 inh, SENP7 block, Platelet DG rel, HSP90 inh)
C/C=C1/CN2[C@@H]3C4CO[C@@H]3c3c([nH]c5cc(OC)ccc35)[C@@H]2CC14 (stereo partly specified)	SENP8 block-2 40 (no result: HSP90 inh) | SENP8 conf inactive
CCCCCN1C(=O)c2cc(OC)ccc2[C@@]2(C(=O)OCC)Cc3cc(Cl)ccc3[C@@H]12	none (no result: SENP8 block-1, SENP6 inh, SENP7 block, Platelet DG rel, HSP90 inh)
COc1cccc2c1cc([N+](=O)[O-])c1c(C(=O)O)cc3c(c12)OCO3	SENP8 block-2 42 (no result: SENP8 block-1, SENP6 inh, SENP7 block, Platelet DG rel, HSP90 inh) | SENP8 conf inactive
CN(C(=O)Oc1cccc2ccccc12)C1C=CCC1 (stereo unspecified)	none (no result: SENP8 block-1, SENP6 inh, SENP7 block, Platelet DG rel, HSP90 inh)
C=CCc1cc(OC)c2c(c1)OCO2	none (no result: Platelet DG rel, HSP90 inh)
CC[N+](CC)(CC#CCO)CC#Cc1ccccc1	none
COc1cccc(N=Nc2c(O)[nH]c(=S)[nH]c2=O)c1	SENP8 block-2 51 | SENP8 conf inactive
CC(=O)c1ccc2c(c1)OCO2	SENP8 block-2 44 | SENP8 conf inactive
O=C(Nc1ccc(Cl)cc1)N1CC2CC(C1)c1cccc(=O)n1C2 (stereo unspecified)	none
O=C1C=C2c3ccccc3CC(C(=O)O)C2CC1 (stereo unspecified)	none (no result: SENP8 block-1, SENP6 inh, SENP7 block, Platelet DG rel, HSP90 inh)
CN1C2CCC1CC(=NO)C2	SENP8 block-2 48 | SENP8 conf inactive
O=c1[nH]c(=S)[nH]c(O)c1N=Nc1cc2c(cc1[N+](=O)[O-])OCO2	SENP8 block-2 42 | SENP8 conf inactive
CCC(C)c1cnc(CC(C)C)c(=O)n1O (stereo unspecified)	none (no result: SENP8 block-1, SENP6 inh, SENP7 block, Platelet DG rel, HSP90 inh)
CS(=O)(=O)c1ccc(C2=C(CNC(=O)c3nccs3)[C@H]3CC[C@@H](C2)N3Cc2ccco2)cc1	none (no result: SENP8 block-1, SENP6 inh, SENP7 block, Platelet DG rel, HSP90 inh)
Oc1cccc2nc3ccccc3nc12	SENP8 block-2 22 | SENP8 conf inactive
C[C@@H]1CN([C@H](C)CO)C(=O)CCCn2nncc2CO[C@@H]1CN(C)C(=O)Oc1cccc2ccccc12	none (no result: SENP8 block-1, SENP6 inh, SENP7 block, Platelet DG rel, HSP90 inh)
O=c1ccc2c(O)c3ccoc3cc2o1	SENP8 block-2 48 (no result: Platelet DG rel, HSP90 inh) | SENP8 conf inactive
Cc1c(-c2cccc(Cl)c2)nc2ccccc2c1C(=O)N1CCC2(CC1)OCCO2	none
O=[N+]([O-])c1cc(F)c(N2CCCC2)cc1Br	none
O=c1[nH]c(=S)[nH]c(O)c1N=Nc1cccc(S(=O)(=O)N2CCOCC2)c1	none
CCN1CCN(S(=O)(=O)c2ccc(Cl)nc2)CC1	SENP8 block-2 44 | SENP8 conf inactive
O=[N+]([O-])NC1=NCCN1Cc1ccc(Cl)nc1	none
CCOc1ccc(NC(=O)N2C[C@H]3C[C@@H](C2)c2cccc(=O)n2C3)cc1	SENP8 block-2 42 | SENP8 conf inactive
Cc1ccc(NC(=O)[C@@H](NC(=O)N2C[C@H]3C[C@@H](C2)c2cccc(=O)n2C3)C(C)C)cc1	SENP8 block-2 56 | SENP8 conf inactive
O=C1NC(=O)C(Nc2ccccc2)C(=O)N1	SENP8 block-2 64 (no result: SENP8 block-1, SENP6 inh, SENP7 block, Platelet DG rel, HSP90 inh) | SENP8 conf 46
CCN1CCN(C(=O)COc2ccc(S(=O)(=O)N3CCOCC3)cc2Cl)CC1	none
O=[N+]([O-])c1ccc(NCc2ccccc2)c2nonc12	none (no result: SENP8 block-2)
CN1CCN(c2ccc(N)c(N3CCN(C)CC3)c2)CC1	SENP8 block-2 51 | SENP8 conf inactive
O=c1[nH]c2ccccc2n1C1CCN(C(c2cccs2)c2nnnn2-c2ccc3c(c2)OCCO3)CC1 (stereo unspecified)	none (no result: SENP8 block-1, SENP6 inh, SENP7 block, Platelet DG rel, HSP90 inh)

Screening data as filed in PubChem.
